What follows are sequences tested against TGFB1I1 (assay: pooled miR-30 sensor sort-seq; sequence = guide strand). Settings: shRNA.
Work on ATTTGTGGAGCTCACCACCGGT yielded a sensor-assay potency score (higher = more potent) of -0.966. Sequence TTTGTGGAGCTCACCACCGGTG has a sensor-assay potency score (higher = more potent) of -1.15. For TTGTCTGTGTGCAATCCACTTT, the sensor-assay potency score (higher = more potent) was 0.0751. Sequence TTAAGTTCCTGAAGCAACCGAT has a sensor-assay potency score (higher = more potent) of -0.211. TTTATTGCAGGAGCCACAGAGG gave a sensor-assay potency score (higher = more potent) of -1.1. TCATCTGTGATGTTGAACTGAG showed a sensor-assay potency score (higher = more potent) of -0.542. In the case of TCTTTTCTTATCTTCAGACTGG, the sensor-assay potency score (higher = more potent) is reported as -0.149. In the case of TTCCTGAAGCAACCGATCTAGC, the sensor-assay potency score (higher = more potent) is reported as -0.825. Work on TGAGACATGATTTCATCTGTGA yielded a sensor-assay potency score (higher = more potent) of 0.918. In the case of TAAGTTCCTGAAGCAACCGATC, the sensor-assay potency score (higher = more potent) is reported as -1.43.

The sequences below were run against THNSL1 in the same assay as above. Settings: shRNA.
For TATAATTGCAACTTGGTGGGAT, the sensor-assay potency score (higher = more potent) was 0.997. TATCTGTGCTCTTTCTACGTAG was tested, and the sensor-assay potency score (higher = more potent) was -0.49. TTTGAGAATATCTATTGACGGT showed a sensor-assay potency score (higher = more potent) of -0.0842. In the case of TTGCTCATTACCAACATCCTGT, the sensor-assay potency score (higher = more potent) is reported as 0.41. Work on TTCTTTAATCTTTAAAGCCTGC yielded a sensor-assay potency score (higher = more potent) of -0.791. TTGAGAATATCTATTGACGGTG gave a sensor-assay potency score (higher = more potent) of -0.169. For ATCTAGTAGAGGTACATCCAGG, the sensor-assay potency score (higher = more potent) was -1.3. TTTGTCTCCAACAAGAGAGTGG gave a sensor-assay potency score (higher = more potent) of -0.0448. In the case of TATACTAGAAAAACATTTCTGT, the sensor-assay potency score (higher = more potent) is reported as 0.647. TATGACACAACAACCTAGTTTC gave a sensor-assay potency score (higher = more potent) of -0.543. In the case of TATCCTTTGCTTATCATTCTTA, the sensor-assay potency score (higher = more potent) is reported as 0.234. TATAGGTGGAGTTAATAGCTGC gave a sensor-assay potency score (higher = more potent) of -0.591.

What follows are sequences tested against THOC7 in the same assay as above. Settings: shRNA.
In the case of TTCCTGAGCTTCTTCTACCTCT, the sensor-assay potency score (higher = more potent) is reported as -0.111. With TAAGAAGAACATGAAACTGTTT the sensor-assay potency score (higher = more potent) was -0.283. TTTTCGTATTCGTTTTGCTTGA gave a sensor-assay potency score (higher = more potent) of -0.919. TTTTGCTTGAAGAATTTGCTTT showed a sensor-assay potency score (higher = more potent) of -0.308. TAATTCTCCGATCATCTCCAGC showed a sensor-assay potency score (higher = more potent) of -0.503. Sequence TTTGCTTGAAGAATTTGCTTTT has a sensor-assay potency score (higher = more potent) of -0.209. TAATGTGTGAAAGATGCTCTAA showed a sensor-assay potency score (higher = more potent) of 0.0139. TATGCTACATTCTATTTCCTTG gave a sensor-assay potency score (higher = more potent) of -0.777. For TTCGTATTCGTTTTGCTTGAAG, the sensor-assay potency score (higher = more potent) was -0.51. With TTTAATGAAACTCTTCACTAGC the sensor-assay potency score (higher = more potent) was 0.0596. TTTCCGTCTCAATTCCAGCTTA gave a sensor-assay potency score (higher = more potent) of -0.243.

These sequences were tested against TIMM44 in the same assay as above. Settings: shRNA.
Sequence TTGTTTGACATTATCTAGCAAG has a sensor-assay potency score (higher = more potent) of -0.93. Work on TTCTCTTCCGGAGTCGCTGGGG yielded a sensor-assay potency score (higher = more potent) of -0.531. TTCGTCATACTTCATCTTCATC showed a sensor-assay potency score (higher = more potent) of -1.59. Work on TAGCTTCATAGCACCAGTCTTT yielded a sensor-assay potency score (higher = more potent) of -0.701. TTTACTGACTTCGTGAAGGCTC showed a sensor-assay potency score (higher = more potent) of 0.133. Sequence ATCTTCATCTCGAAGAACCGGT has a sensor-assay potency score (higher = more potent) of -0.094. Work on TGACATTATCTAGCAAGCCGGA yielded a sensor-assay potency score (higher = more potent) of -1.13.

Source: the OligoGym collection
Further: reference of the scale not given here.
